Laboratory results as given in publication PMC7862700, “An all-to-all approach to the identification of sequence-specific readers for epigenetic DNA modifications on cytosine”.

What was measured:
Experiment in all cases: DAPPL (digital affinity profiling via proximity ligation, sequencing); 10 mM Tris-HCl pH 7.5, 50 mM NaCl, 1 mM DTT, 4% glycerol, room temperature, 30 min; GST-TFs on glutathione beads, 16-mer random dsDNA library, 0.1% formaldehyde crosslink after washing; high values mean tight binding
Settings in all cases: protein: recombinant; tags: N-terminal GST; dsDNA, one strand shown
FLI1 = target: T1, FLI1 (Homo sapiens, UniProt Q01543 1-452)
T1 sequence: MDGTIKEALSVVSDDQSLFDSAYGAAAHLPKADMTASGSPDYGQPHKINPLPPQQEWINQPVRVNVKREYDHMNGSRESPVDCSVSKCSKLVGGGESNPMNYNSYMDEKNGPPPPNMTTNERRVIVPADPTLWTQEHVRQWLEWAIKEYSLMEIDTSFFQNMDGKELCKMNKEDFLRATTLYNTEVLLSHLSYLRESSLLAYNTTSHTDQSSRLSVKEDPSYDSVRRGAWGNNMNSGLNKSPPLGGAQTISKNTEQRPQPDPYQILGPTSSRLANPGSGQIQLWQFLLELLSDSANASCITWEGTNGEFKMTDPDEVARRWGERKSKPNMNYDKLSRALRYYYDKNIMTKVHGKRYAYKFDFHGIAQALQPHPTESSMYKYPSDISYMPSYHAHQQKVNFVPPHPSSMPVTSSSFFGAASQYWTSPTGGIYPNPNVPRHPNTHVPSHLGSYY
Summary of the method: (§1)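 In yeast, human transcription factors were expressed with a GST fusion, then pulled down on glutathione beads and given DNA barcodes. Pooled with a tag-only sample, they were exposed to 200 nmole of a 16-mer random double-stranded DNA library (Tris/NaCl/DTT/glycerol buffer, room temperature, 30 min), washed, crosslinked with 0.1% formaldehyde, proximity-ligated using BsaI/T4 ligase for 1 h at 37 °C, PCR-amplified and read on an Illumina NextSeq500. Each hexamer's frequency of reads for a factor, divided by the matching frequency for the tag-only sample, gives the binding signal.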

ELK1 = target: T2, ELK1 (Homo sapiens, UniProt P19419 1-428)
T2 sequence: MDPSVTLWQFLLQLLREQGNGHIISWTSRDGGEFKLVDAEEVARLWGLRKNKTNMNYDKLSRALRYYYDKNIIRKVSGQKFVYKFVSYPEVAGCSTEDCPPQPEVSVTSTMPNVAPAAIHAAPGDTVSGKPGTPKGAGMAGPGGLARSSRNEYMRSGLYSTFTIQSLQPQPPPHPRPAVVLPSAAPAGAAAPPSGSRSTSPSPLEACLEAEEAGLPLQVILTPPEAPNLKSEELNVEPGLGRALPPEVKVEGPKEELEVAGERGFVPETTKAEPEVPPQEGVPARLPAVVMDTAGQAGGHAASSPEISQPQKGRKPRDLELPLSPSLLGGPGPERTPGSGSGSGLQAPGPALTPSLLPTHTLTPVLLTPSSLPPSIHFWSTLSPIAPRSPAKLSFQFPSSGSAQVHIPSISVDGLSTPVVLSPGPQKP
Summary of the method: as §1

GABPA = target: T3, GABPA (Homo sapiens, UniProt Q06546 1-454)
T3 sequence: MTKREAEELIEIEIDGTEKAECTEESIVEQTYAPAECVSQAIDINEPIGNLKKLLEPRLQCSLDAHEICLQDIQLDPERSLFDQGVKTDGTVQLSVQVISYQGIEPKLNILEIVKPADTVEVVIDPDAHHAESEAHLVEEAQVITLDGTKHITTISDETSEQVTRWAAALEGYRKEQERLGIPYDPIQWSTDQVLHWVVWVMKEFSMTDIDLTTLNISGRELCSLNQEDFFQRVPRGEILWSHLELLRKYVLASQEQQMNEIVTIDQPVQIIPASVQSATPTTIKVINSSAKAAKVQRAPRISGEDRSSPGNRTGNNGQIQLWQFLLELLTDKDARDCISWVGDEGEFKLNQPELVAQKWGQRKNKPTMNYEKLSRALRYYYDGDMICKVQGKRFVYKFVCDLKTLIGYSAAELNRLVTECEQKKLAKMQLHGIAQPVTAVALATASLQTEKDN
Summary of the method: as §1

ERG = target: T4, ERG (Homo sapiens, UniProt P11308 1-479)
T4 sequence: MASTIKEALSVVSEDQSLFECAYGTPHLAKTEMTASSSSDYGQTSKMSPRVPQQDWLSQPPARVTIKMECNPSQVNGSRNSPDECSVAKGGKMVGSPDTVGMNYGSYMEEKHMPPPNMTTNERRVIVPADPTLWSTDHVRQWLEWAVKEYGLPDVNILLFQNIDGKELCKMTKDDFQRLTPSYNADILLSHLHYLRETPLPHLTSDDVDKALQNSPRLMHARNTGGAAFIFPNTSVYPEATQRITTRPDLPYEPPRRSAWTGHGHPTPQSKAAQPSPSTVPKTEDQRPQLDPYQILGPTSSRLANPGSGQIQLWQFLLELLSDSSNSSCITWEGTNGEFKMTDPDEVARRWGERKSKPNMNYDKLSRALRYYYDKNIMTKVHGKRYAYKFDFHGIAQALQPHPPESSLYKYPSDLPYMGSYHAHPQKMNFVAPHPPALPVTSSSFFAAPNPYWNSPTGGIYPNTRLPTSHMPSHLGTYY
Summary of the method: as §1

ELF1 = ELF1 (Homo sapiens, UniProt P32519 1-619)
Sequence of ELF1 (P32519 whole entry): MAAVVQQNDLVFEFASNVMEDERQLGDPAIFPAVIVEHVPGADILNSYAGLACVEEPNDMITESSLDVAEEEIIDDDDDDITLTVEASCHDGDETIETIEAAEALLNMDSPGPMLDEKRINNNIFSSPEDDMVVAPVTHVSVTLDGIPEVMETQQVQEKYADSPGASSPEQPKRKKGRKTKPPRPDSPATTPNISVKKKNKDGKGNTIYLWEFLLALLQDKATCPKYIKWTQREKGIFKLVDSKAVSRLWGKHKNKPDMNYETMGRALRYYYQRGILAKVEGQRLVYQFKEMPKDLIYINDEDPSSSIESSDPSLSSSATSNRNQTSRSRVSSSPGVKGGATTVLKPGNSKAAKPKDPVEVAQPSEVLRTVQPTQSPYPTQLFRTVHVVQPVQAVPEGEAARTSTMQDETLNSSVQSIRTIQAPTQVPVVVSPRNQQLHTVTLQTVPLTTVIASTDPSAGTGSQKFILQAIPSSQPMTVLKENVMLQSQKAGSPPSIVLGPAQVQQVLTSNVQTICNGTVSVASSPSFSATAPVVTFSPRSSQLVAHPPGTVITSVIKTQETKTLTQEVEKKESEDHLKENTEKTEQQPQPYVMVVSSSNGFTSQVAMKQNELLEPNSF
Summary of the method: as §1

EHF = target: T5, EHF (Homo sapiens, UniProt Q9NZC4 1-300)
T5 sequence: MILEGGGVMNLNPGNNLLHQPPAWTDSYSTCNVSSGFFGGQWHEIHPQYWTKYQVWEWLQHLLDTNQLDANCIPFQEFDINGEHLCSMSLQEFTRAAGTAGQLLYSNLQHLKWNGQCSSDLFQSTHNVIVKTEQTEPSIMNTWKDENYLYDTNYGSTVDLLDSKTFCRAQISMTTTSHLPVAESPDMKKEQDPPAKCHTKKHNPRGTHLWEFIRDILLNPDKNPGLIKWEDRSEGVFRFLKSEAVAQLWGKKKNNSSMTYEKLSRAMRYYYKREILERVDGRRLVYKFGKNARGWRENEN
Summary of the method: as §1

SPI1 = SPI1 (Homo sapiens, UniProt P17947 1-270)
Summary of the method: as §1

SPIB = SPIB (Homo sapiens, UniProt Q01892 1-262)
Sequence of SPIB (Q01892 whole entry): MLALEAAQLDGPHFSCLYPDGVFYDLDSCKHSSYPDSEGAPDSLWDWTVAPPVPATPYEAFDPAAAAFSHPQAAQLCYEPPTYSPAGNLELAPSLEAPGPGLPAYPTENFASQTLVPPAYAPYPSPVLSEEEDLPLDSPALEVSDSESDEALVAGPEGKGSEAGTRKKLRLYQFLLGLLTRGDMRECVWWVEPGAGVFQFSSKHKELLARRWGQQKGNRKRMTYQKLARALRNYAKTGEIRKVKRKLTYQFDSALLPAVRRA
Summary of the method: as §1

ELK3 = target: T6, ELK3 (Homo sapiens, UniProt P41970 1-407)
T6 sequence: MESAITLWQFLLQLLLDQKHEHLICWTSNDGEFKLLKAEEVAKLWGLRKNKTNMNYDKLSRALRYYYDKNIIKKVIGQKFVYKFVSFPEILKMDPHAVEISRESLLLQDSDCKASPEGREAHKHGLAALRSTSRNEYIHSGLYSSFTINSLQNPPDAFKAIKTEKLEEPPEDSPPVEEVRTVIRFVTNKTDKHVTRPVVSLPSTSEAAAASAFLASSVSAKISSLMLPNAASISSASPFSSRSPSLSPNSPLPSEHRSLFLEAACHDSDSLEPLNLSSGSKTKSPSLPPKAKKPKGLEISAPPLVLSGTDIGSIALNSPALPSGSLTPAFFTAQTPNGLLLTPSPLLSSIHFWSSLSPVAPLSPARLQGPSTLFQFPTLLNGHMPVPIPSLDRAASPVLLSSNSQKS
Summary of the method: as §1

TACTTG
binding signal (FLI1): 1.39 fold enrichment (6-mer frequency, TF over GST control) | binding signal (ELK1): 1.39 fold enrichment (6-mer frequency, TF over GST control) | binding signal (GABPA): 1.34 fold enrichment (6-mer frequency, TF over GST control) | binding signal (ERG): 1.18 fold enrichment (6-mer frequency, TF over GST control) | binding signal (ELF1): 1.32 fold enrichment (6-mer frequency, TF over GST control) | binding signal (EHF): 1.32 fold enrichment (6-mer frequency, TF over GST control) | binding signal (SPI1): 1.27 fold enrichment (6-mer frequency, TF over GST control) | binding signal (SPIB): 1.44 fold enrichment (6-mer frequency, TF over GST control) | binding signal (ELK3): 1.35 fold enrichment (6-mer frequency, TF over GST control)
